Values without a mark were called inactive.
Key:
Assay in all cases: log2 ratio of Biotin-Ahx-Ub-VS probe labelling (compound/DMSO); higher = less target engagement, active = hit call of the paper (q ≤ 0.05, log2 ratio ≤ -1)
Conditions in all cases: treatment time: 3 h
[1] = compound: CN(Cc1cccc(Br)c1)C(=O)CCl
Procedure, shortened: (§1)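 Compound at 50 or 200 µM, or DMSO, was applied for 3 h in triplicate to HEK293T lysate (495 µg per sample, Tris/CHAPS/IGEPAL buffer with protease inhibitors), after which Biotin-Ahx-Ub-VS was added at 0.5 µM final for 1 h. The labelled DUBs were pulled down with NeutrAvidin, digested with LysC and trypsin, and run by diaPASEF LC-MS/MS. Ratios are averaged base-two logs of compound over DMSO from median-normalised label-free quantities by unpaired t-test, counting only proteins with at least 2 unique peptides.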

[2] = compound: CN(Cc1cccc(OCc2ccccc2C)c1)C(=O)CCl
Procedure, shortened: as §1

[3] = compound: CN(Cc1ccccc1)C(=O)CCl
Procedure, shortened: as §1

[4] = compound: COc1ccc(CN(C)C(=O)CCl)cc1
Procedure, shortened: as §1

[5] = compound: COc1cccc(CN(CCCc2ccccc2)C(=O)CCl)c1
Procedure, shortened: as §1

[6] = compound: ClCC(=O)N1CCc2cc(Cl)c(Cl)cc2C1
Procedure, shortened: as §1

[7] = compound: ClCC(=O)N1CCc2nc(ncc2C1)-c1ccccc1
Procedure, shortened: as §1

[8] = compound: ClCC(=O)N1CCc2nocc2C1
Procedure, shortened: as §1

[9] = compound: ClCC(=O)N1CCc2scc(Br)c2C1
Procedure, shortened: as §1

[10] = compound: ClCC(=O)NC(C1CCCC1)c1cccs1
Procedure, shortened: as §1

[11] = compound: ClCC(=O)NC1CCCc2ccccc12
Procedure, shortened: as §1

[12] = compound: ClCC(=O)NC1CCOc2ccc(Cl)cc12
Procedure, shortened: as §1

[13] = compound: ClCC(=O)NC1CCSc2ccccc12
Procedure, shortened: as §1

[14] = compound: ClCC(=O)N[C@H]1CCCc2ccccc12
Procedure, shortened: as §1

[15] = compound: Fc1ccc(N2CCN(c3nc4c(CN(C(CCl)=O)CC4)cn3)CC2)cc1.Cl.Cl
Procedure, shortened: as §1

Chain of UniProt Q96RU2 (Q96RU2 whole entry): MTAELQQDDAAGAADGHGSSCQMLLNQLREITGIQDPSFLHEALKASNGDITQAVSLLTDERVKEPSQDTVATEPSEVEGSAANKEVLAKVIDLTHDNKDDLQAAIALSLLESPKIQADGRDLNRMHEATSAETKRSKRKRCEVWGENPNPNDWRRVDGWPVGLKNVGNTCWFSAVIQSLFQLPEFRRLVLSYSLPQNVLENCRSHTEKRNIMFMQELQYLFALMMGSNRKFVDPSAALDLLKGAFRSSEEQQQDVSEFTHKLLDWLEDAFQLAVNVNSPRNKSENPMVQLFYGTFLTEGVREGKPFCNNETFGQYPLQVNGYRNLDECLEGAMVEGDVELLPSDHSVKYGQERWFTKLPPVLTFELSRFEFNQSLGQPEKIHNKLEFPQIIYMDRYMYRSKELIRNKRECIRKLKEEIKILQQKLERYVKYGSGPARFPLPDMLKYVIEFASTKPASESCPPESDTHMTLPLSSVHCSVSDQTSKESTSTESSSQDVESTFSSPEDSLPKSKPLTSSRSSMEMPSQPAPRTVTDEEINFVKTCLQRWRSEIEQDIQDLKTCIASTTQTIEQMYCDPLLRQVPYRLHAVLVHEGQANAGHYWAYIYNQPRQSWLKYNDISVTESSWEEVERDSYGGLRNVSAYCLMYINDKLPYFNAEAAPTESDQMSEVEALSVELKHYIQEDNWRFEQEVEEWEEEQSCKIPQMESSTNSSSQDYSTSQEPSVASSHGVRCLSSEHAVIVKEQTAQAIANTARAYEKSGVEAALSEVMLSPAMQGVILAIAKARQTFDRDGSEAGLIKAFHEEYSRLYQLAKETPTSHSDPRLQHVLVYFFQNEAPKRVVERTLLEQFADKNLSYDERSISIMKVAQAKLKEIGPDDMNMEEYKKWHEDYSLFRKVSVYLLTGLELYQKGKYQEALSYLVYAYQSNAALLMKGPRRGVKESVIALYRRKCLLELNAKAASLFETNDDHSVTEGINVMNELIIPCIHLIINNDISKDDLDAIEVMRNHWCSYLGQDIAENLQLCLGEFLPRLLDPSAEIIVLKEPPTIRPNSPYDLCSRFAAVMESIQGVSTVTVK
Chain of UniProt Q9P2H5 (Q9P2H5 whole entry): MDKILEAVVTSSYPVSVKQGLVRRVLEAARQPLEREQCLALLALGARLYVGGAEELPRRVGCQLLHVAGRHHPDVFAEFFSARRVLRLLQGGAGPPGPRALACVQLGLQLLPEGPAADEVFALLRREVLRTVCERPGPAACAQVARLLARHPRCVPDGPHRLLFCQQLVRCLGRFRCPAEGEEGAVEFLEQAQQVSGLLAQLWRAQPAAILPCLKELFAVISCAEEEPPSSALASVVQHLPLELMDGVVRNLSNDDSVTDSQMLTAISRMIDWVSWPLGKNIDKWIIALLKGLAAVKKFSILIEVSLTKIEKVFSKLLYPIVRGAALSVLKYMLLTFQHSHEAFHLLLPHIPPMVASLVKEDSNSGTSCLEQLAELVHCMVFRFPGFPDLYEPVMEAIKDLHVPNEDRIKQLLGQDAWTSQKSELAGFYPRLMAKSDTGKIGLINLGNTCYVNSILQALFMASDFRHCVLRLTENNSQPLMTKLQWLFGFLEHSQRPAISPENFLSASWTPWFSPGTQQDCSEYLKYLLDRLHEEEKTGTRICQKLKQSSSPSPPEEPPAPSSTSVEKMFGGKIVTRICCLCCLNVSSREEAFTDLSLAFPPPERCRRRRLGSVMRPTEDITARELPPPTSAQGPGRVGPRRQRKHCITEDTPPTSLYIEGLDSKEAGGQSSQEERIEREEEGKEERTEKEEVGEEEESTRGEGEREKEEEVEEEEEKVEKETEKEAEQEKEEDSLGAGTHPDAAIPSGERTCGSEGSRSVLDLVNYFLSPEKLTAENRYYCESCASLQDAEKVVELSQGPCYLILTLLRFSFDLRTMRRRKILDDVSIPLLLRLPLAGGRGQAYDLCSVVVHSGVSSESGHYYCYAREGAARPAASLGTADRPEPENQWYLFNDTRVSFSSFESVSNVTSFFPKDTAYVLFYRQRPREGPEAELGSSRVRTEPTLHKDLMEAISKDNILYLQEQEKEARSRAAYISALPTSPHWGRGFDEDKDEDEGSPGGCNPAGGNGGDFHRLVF
Chain of UniProt P62068 (P62068 whole entry): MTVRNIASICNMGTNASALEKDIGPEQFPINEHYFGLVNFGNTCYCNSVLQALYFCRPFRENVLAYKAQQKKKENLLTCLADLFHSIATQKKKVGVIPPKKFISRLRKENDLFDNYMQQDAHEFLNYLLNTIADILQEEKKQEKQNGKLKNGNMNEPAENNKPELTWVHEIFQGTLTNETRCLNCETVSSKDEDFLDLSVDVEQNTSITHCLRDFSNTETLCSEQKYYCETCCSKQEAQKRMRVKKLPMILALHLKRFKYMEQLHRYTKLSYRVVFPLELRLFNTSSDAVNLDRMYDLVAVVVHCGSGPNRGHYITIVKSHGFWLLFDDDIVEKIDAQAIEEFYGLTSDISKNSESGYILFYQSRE
Chain of UniProt Q9NP73 (Q9NP73 whole entry): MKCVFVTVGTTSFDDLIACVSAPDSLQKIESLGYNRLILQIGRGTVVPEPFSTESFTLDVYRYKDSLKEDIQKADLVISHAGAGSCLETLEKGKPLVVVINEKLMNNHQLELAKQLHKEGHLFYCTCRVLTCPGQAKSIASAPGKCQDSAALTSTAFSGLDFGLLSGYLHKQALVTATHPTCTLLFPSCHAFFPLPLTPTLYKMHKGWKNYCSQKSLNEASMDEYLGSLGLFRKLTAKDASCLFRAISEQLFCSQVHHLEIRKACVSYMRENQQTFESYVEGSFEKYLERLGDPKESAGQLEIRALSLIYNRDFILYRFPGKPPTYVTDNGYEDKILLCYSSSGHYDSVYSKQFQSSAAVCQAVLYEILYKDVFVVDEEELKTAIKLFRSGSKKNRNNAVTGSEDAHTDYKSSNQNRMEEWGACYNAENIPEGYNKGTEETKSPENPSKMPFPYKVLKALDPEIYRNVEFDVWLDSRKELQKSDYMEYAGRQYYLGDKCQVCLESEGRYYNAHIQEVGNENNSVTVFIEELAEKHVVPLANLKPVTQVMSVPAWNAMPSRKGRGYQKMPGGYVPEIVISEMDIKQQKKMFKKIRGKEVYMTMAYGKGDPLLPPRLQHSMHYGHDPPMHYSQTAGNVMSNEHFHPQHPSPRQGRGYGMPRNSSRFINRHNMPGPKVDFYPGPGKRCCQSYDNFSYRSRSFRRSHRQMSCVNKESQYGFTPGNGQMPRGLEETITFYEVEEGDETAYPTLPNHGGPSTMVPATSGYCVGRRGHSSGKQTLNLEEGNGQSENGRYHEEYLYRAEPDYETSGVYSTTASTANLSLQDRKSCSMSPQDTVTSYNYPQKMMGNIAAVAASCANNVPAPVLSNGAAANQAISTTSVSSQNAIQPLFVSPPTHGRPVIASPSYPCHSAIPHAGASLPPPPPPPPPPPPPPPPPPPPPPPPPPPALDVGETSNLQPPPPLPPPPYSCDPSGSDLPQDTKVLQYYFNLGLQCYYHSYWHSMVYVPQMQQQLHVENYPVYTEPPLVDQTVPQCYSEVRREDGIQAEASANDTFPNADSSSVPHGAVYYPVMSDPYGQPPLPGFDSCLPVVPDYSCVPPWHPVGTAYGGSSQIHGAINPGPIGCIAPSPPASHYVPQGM
Chain of UniProt Q70EL2 (Q70EL2 whole entry): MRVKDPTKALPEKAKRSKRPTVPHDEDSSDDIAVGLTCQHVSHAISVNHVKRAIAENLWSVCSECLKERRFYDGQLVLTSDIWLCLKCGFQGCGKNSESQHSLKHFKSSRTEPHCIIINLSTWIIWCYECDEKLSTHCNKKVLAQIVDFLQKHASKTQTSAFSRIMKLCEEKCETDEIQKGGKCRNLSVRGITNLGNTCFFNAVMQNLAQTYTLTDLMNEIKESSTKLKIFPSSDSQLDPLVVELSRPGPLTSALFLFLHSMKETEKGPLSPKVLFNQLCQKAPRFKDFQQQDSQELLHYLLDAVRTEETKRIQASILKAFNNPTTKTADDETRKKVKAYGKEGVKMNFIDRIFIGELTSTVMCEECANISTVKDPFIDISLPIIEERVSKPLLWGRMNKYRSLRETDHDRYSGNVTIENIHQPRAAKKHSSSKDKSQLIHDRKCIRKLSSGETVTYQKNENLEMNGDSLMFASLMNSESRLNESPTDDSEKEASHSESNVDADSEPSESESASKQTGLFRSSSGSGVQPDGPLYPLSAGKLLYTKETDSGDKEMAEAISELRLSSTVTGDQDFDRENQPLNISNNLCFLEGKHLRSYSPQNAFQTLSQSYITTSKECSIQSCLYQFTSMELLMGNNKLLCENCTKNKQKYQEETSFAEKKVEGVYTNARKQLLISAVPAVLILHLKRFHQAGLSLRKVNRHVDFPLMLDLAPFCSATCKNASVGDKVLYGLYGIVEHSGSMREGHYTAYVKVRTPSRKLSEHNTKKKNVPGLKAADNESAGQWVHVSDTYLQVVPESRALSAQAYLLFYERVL
Chain of UniProt O15372 (O15372 whole entry): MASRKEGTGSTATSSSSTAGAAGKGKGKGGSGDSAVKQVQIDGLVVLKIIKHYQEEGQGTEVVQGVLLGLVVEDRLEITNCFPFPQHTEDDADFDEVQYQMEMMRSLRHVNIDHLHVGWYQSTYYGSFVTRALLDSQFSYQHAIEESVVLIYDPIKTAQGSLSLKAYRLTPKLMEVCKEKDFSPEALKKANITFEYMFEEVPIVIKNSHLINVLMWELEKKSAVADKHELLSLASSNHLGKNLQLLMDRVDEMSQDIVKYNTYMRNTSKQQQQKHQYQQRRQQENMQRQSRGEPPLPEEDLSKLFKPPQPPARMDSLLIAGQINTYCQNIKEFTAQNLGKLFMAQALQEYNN

Target	log2 ratio of Biotin-Ahx-Ub-VS probe labelling ([1]; compound concentration: 50uM)	log2 ratio of Biotin-Ahx-Ub-VS probe labelling ([1]; compound concentration: 200uM)	log2 ratio of Biotin-Ahx-Ub-VS probe labelling ([2]; compound concentration: 50uM)	log2 ratio of Biotin-Ahx-Ub-VS probe labelling ([2]; compound concentration: 200uM)	log2 ratio of Biotin-Ahx-Ub-VS probe labelling ([3]; compound concentration: 50uM)	log2 ratio of Biotin-Ahx-Ub-VS probe labelling ([3]; compound concentration: 200uM)	log2 ratio of Biotin-Ahx-Ub-VS probe labelling ([4]; compound concentration: 50uM)	log2 ratio of Biotin-Ahx-Ub-VS probe labelling ([4]; compound concentration: 200uM)	log2 ratio of Biotin-Ahx-Ub-VS probe labelling ([5]; compound concentration: 50uM)	log2 ratio of Biotin-Ahx-Ub-VS probe labelling ([5]; compound concentration: 200uM)	log2 ratio of Biotin-Ahx-Ub-VS probe labelling ([6]; compound concentration: 50uM)	log2 ratio of Biotin-Ahx-Ub-VS probe labelling ([6]; compound concentration: 200uM)	log2 ratio of Biotin-Ahx-Ub-VS probe labelling ([7]; compound concentration: 50uM)	log2 ratio of Biotin-Ahx-Ub-VS probe labelling ([7]; compound concentration: 200uM)	log2 ratio of Biotin-Ahx-Ub-VS probe labelling ([8]; compound concentration: 50uM)	log2 ratio of Biotin-Ahx-Ub-VS probe labelling ([8]; compound concentration: 200uM)	log2 ratio of Biotin-Ahx-Ub-VS probe labelling ([9]; compound concentration: 50uM)	log2 ratio of Biotin-Ahx-Ub-VS probe labelling ([9]; compound concentration: 200uM)	log2 ratio of Biotin-Ahx-Ub-VS probe labelling ([10]; compound concentration: 50uM)	log2 ratio of Biotin-Ahx-Ub-VS probe labelling ([10]; compound concentration: 200uM)	log2 ratio of Biotin-Ahx-Ub-VS probe labelling ([11]; compound concentration: 50uM)	log2 ratio of Biotin-Ahx-Ub-VS probe labelling ([11]; compound concentration: 200uM)	log2 ratio of Biotin-Ahx-Ub-VS probe labelling ([12]; compound concentration: 50uM)	log2 ratio of Biotin-Ahx-Ub-VS probe labelling ([12]; compound concentration: 200uM)	log2 ratio of Biotin-Ahx-Ub-VS probe labelling ([13]; compound concentration: 50uM)	log2 ratio of Biotin-Ahx-Ub-VS probe labelling ([13]; compound concentration: 200uM)	log2 ratio of Biotin-Ahx-Ub-VS probe labelling ([14]; compound concentration: 50uM)	log2 ratio of Biotin-Ahx-Ub-VS probe labelling ([14]; compound concentration: 200uM)	log2 ratio of Biotin-Ahx-Ub-VS probe labelling ([15]; compound concentration: 50uM)	log2 ratio of Biotin-Ahx-Ub-VS probe labelling ([15]; compound concentration: 200uM)
USP28 (UniProt Q96RU2)	-0.197	-0.68	-0.572	-0.911	-0.195	-0.692	-0.172	-0.467	-0.253	-0.826	-0.496	-1.71 (active)	-0.15	-0.716	-0.192	-0.624	-0.468	-1.28 (active)	-0.0425	-0.313	-0.263	-0.626	-0.164	-0.586	-0.108	-0.622	-0.259	-0.947	-0.134	-1.12 (active)
USP42 (UniProt Q9H9J4)	0.0496	0.397	0.101	0.171	-0.0195	0.165	-0.0749	0.205	0.0537	0.284	0.0405	0.669	-0.0528	0.104	0.0476	0.187	0.182	0.44	-0.428	0.159	0.113	0.286	-0.00469	0.132	0.137	0.26	-0.0967	0.0714	-0.0766	0.241
UniProt Q70EL2	-0.228	-0.814	-0.959	-0.772	-0.191	-0.88	-0.338	-0.647	-0.512	-0.481	-0.569	-1.27 (active)	-0.558	-1.03 (active)	-0.0582	-0.311	-0.413	-0.868	0.37	-0.115	0.0142	-0.673	-0.00989	-0.0714	0.0879	0.0524	0.0625	-0.323	-0.414	-0.995
ALG13 (UniProt Q9NP73)	0.0661	-0.148	0.469	-0.522	0.171	0.0619	0.45	0.0354	0.162	-0.285	0.247	0.454	0.157	-0.117	0.493	-0.0466	0.393	0.369	-0.273	0.0789	0.298	0.114	0.599	0.0386	0.273	-0.0598	0.244	0.344	0.0824	0.24
UniProt Q9P2H5	0.0586	-0.355	-0.626	-0.327	-0.0969	-0.154	-0.301	-0.182	-0.114	-0.29	-0.263	-0.82	0.133	-0.449	-0.415	-0.273	-0.192	-0.595	0.156	0.0366	-0.0608	0.0712	-0.42	-0.205	0.0602	-0.0405	-0.178	-0.0371	-0.262	-1.08 (active)
EIF3H (UniProt O15372)	-0.0499	-0.495	-0.0626	-0.0695	-0.0247	-0.0426	-0.128	0.0275	0.0566	0.0114	-0.344	0.309	-0.162	0.025	0.0895	-0.349	-0.0247	0.0406	-0.136	0.0107	-0.0316	-0.379	-0.141	-0.0932	-0.0985	-0.00068	-0.109	0.0728	0.0328	-0.126
BAP1 (UniProt Q92560)	-0.773	-2.12 (active)	-1.42 (active)	-3.08 (active)	-0.833	-2.17 (active)	-0.731	-1.9 (active)	-1.04 (active)	-3.18 (active)	-0.373	-1.76 (active)	-0.341	-1.91 (active)	-0.448	-1.16 (active)	-0.426	-1.68 (active)	-0.924	-2.92 (active)	-0.474	-1.23 (active)	-1.05 (active)	-2.38 (active)	-0.619	-2.44 (active)	-0.684	-1.69 (active)	-0.262	-1.91 (active)
USP46 (UniProt P62068)	-0.406	-0.773	-0.515	-0.89	-0.252	-1.01 (active)	-0.0785	-0.634	-0.32	-1.33 (active)	-0.575	-2.77 (active)	0.0166	-1.12 (active)	-0.22	-0.641	-0.291	-1.43 (active)	0.0547	-0.255	-0.0934	-0.257	-0.229	-0.251	-0.017	-0.304	-0.00597	-0.413	-0.241	-1.72 (active)

Reference: the supplement of paper PMC11732987, “Enantioselective OTUD7B fragment discovery through chemoproteomics screening and high-throughput optimisation” (Communications Chemistry, 2025)
